Screening results as filed in PubChem BioAssay.
Shown are actives, neighbours in structure and some others; about 7.5% of the full set was active somewhere.
FLuc counter = firefly luciferase modulation, counter-screen for miR-21 project | Potency, µM (doses to about 57.5 µM), inactives show at the highest dose activity change, negative = inhibition, most hits filed as inhibitors | 360,000 compounds, 6.9% hits | AID 588342 | purified FLuc, Km substrates, luminescence inhibition;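 further: plate controls were vehicle for no effect and reference inhibitor for full effect; nearly all actives have a fitted effect of over 55% in size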
Target sequence (P08659 whole entry, looked up): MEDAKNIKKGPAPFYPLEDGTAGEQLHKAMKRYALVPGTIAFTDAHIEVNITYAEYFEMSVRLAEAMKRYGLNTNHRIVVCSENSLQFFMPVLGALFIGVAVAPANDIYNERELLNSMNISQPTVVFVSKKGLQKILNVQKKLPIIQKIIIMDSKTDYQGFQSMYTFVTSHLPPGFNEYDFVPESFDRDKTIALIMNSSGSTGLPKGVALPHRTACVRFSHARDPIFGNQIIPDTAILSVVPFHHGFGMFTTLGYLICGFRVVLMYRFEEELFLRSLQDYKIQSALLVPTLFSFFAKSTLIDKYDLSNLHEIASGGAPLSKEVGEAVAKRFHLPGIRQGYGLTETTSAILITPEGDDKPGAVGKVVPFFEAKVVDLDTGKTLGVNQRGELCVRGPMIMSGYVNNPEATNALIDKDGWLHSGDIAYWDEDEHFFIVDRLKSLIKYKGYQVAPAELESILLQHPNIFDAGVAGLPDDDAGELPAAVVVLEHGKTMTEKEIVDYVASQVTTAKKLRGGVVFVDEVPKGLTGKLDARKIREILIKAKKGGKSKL
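Purified P. pyralis luciferase, 10 nM final, with Km-level 10 uM D-luciferin and 10 uM ATP in 50 mM Tris acetate pH 7.5, 10 mM Mg acetate, 0.01% Tween-20, 0.05% BSA; 6-point qHTS titration about 60 µM downward; luminescence read.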
ELG1 genotoxic = inducers of genotoxicity in HEK293T ELG1-luciferase cells; HEK293T ELG1-luciferase reporter, luminescence, 16 h; Potency, µM (top dose mostly 46 µM), without a hit: at the top dose activity change, positive = activation, hits mostly activators; 330,000 compounds, 1.3% hits; further: % of control where 0% means no effect; nearly all actives have a fitted effect of over 60% in size
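HEK293T cells expressing luciferase-tagged ELG1 were exposed to compound or DMSO vehicle for 16 hr at 37 °C and 5% CO2. Luciferase activity was then measured with ONE-Glo after 30 min at room temperature.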
NPC1 promoter act = activates the NPC1 promoter. 320,000 compounds, 2.4% hits. Huh7 NPC1 promoter luciferase reporter, 24 h. Potency, µM (titrated, usually from 9.22 µM), for the others: at the top dose activation, most hits filed as activators. AID 485313; further: % of control where 0% means no effect; nearly all actives have a fitted effect of over 60% in size
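In 1536-well qHTS, Huh7 cells harboring an NPC1 promoter–luciferase construct received compound for 24 h; activation was quantified by luminescence following luciferase reagent addition.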
KinaseGlo FLuc = Kinase-Glo luciferase inhibition (counter-screen) | Kinase-Glo luciferase, ATP luminescence, 8 min | Potency, µM (doses to about 38.3 µM), for inactives: at the highest dose activity change, negative = inhibition, hits mostly inhibitors | 200,000 compounds, 0.28% hits | AID 1379; further: on the % scale 0 is the no-effect control and ±100 the full control effect; nearly all actives have a fitted effect of over 60% in size
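Substrate mix (final 50 mM imidazole pH 7.2, 50 mM KCl, 7 mM MgCl2, 10 uM ATP, 0.01% Tween 20, 0.05% BSA) plus pin-tool compound, then Kinase-Glo detection mix; 8 min ambient, luminescence read.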
Rab9 promoter act = activates the Rab9 promoter | Huh7 Rab9 promoter-luciferase reporter, luminescence, 24 h | Potency, µM (top dose mostly 9.22 µM), for inactives: top-dose activation, negative = inhibition, usual class: activators | 320,000 compounds, 2.8% hits | AID 485297; further: % of control where 0% means no effect; nearly all actives have a fitted effect of over 60% in size
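Rab9 promoter-driven luciferase in stably transfected Huh7 cells; 1500 cells/well rested 2 h, exposed to compound in DMSO for 24 h at 37 °C, 5% CO2. Luminescence read 10 min after adding luciferase reagent at ambient temperature.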
SMN2 splice up = SMN2 splice variant enhancement; HEK293 SMN2-luciferase splicing reporter, luminescence, 30-36 h; Potency, µM (doses to about 46.1 µM), without a hit: at the highest dose activity change, positive = activation, most hits filed as activators; 210,000 compounds, 2.8% hits; further: % of control where 0% means no effect; nearly all actives have a fitted effect of over 55% in size
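HEK293 cells carry an SMN2 […]–luciferase reporter in which exon 7 inclusion puts luciferase in frame. Cells were plated 10-12 h before compound addition, then incubated 30-36 h at 37C. ONE-Glo luminescence was read; sodium butyrate at 4.5 mM final served as control.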
* marks the source's active call; other numbers are inactive results; [ ] = another dose, or the depositor's remark. The call rests on the fitted dose curve; in most records, active means well fitted curve in the direction sought with a large enough effect; inconclusive means small, poorly fitted or top-dose-only effect, or another doubt; inactive means no such curve, though single readings can be large; an effect the other way counts as inactive or inconclusive. Potency means the concentration at half of the fitted maximal effect.

For Cc1ccc(Nc2nc(CSc3nnc(-c4cccnc4)n3-c3ccccc3C)cs2)cc1 the results were FLuc counter 11µM*, ELG1 genotoxic 1%, NPC1 promoter act 3%, KinaseGlo FLuc 4%, Rab9 promoter act 2% and SMN2 splice up -44%.
OCCCNc1ncnc2c1cnn2-c1ccc(Cl)cc1 was read as FLuc counter 1.9µM*, ELG1 genotoxic inconclusive, NPC1 promoter act 0.2µM* and Rab9 promoter act 0.28µM*.
Screening COc1ccc(Cn2c(CCC(=O)Nc3cccc(OC)c3)nc3cccnc32)cc1 returned FLuc counter -3% and SMN2 splice up -8%.
`O=C1C(C2=NC(C(=O)O)C3C(=O)N(c4ccccc4)C(=O)C23)=C(O)c2ccccc21` (stereo not given) gave FLuc counter 12µM*, ELG1 genotoxic -4%, NPC1 promoter act -1%, KinaseGlo FLuc inconclusive, Rab9 promoter act 0% and SMN2 splice up -7%.
CS(=O)(=O)c1ccc(C(=O)Nc2cc(S(C)(=O)=O)ccc2Cl)cc1 was read as FLuc counter 0%, ELG1 genotoxic 2%, NPC1 promoter act 3% and Rab9 promoter act -1%.
`c1ccc(CSc2nnc(-c3cccs3)o2)cc1` gave FLuc counter 12µM*, ELG1 genotoxic inconclusive, NPC1 promoter act 2.8µM*, KinaseGlo FLuc -3%, Rab9 promoter act inconclusive and SMN2 splice up inconclusive.
O=C(Nc1ccccc1)c1ccc(-c2ccccc2)s1 was read as FLuc counter 1.7µM*, ELG1 genotoxic 5.2µM*, NPC1 promoter act inconclusive, KinaseGlo FLuc -4%, Rab9 promoter act inconclusive and SMN2 splice up 2%.
For NC(=O)NNC1=Nc2cccc3cccc1c23 the results were FLuc counter 2%, ELG1 genotoxic -6%, NPC1 promoter act -12%, KinaseGlo FLuc -3%, Rab9 promoter act 0% and SMN2 splice up -4%.
Screening CCOc1ccc(NS(=O)(=O)c2cc(NC(=O)c3cccc(C)c3)ccc2Cl)cc1 returned FLuc counter inconclusive, ELG1 genotoxic -12%, NPC1 promoter act -6% and Rab9 promoter act -1%.
For COc1ccc(C(=O)Nc2ccccc2-c2nc3ccccc3s2)c(OC)c1 the results were FLuc counter -8%.
Screening CC(C)(C)c1ccc(C(=O)Nc2cccc3c(=O)[nH][nH]c(=O)c23)cc1 returned FLuc counter 0.85µM*, ELG1 genotoxic inconclusive, NPC1 promoter act 21%, KinaseGlo FLuc 0%, Rab9 promoter act inconclusive and SMN2 splice up -56%.
`c1ccc2sc(NCC3CCCO3)nc2c1` (stereo not given) gave FLuc counter 21µM*, ELG1 genotoxic inconclusive, NPC1 promoter act 2.2µM*, KinaseGlo FLuc -14%, Rab9 promoter act 1.4µM* and SMN2 splice up 10µM*.
O=C(O)c1ccc(-c2ccc(-c3ccccc3)cc2)s1 was read as FLuc counter 0.076µM*, ELG1 genotoxic inconclusive, NPC1 promoter act 4e-05µM* and Rab9 promoter act 0.001µM*.
Screening COc1cccc(/C=N/NC(=O)C(C)Cn2cnc3ccccc32)c1 (stereo not given) returned FLuc counter 15µM*, ELG1 genotoxic -7%, NPC1 promoter act -3% and Rab9 promoter act -5%.
Screening CCc1nn(C(C)C(=O)N2CCN(c3cccc(C(F)(F)F)c3)CC2)c(=O)c2cc3occc3n12 (stereo not given) returned FLuc counter inconclusive and SMN2 splice up 3%.
For COc1cccc2sc(Nc3nnc(-c4ccccc4Cl)o3)nc12 the results were FLuc counter 12µM*, ELG1 genotoxic 11%, NPC1 promoter act -15%, KinaseGlo FLuc -1%, Rab9 promoter act -15% and SMN2 splice up -23%.
For O=C(Nc1ccc2c(c1)CCC2)c1cnc(Cl)c(Cl)c1 the results were FLuc counter 3µM*, ELG1 genotoxic inconclusive, NPC1 promoter act 3%, KinaseGlo FLuc -3%, Rab9 promoter act 30% and SMN2 splice up inconclusive.
Cc1ccc(C)c(NC(=O)C(Sc2cccc[n+]2[O-])c2ccccc2)c1 (stereo not given) was read as FLuc counter -4%, ELG1 genotoxic 0%, NPC1 promoter act -3%, KinaseGlo FLuc -5%, Rab9 promoter act 4% and SMN2 splice up 4%.
O=C(Nc1ccc2oc(-c3cccnc3)nc2c1)c1ccc2c(c1)OCCO2 was read as FLuc counter 2.4µM*, ELG1 genotoxic inconclusive, NPC1 promoter act 11%, KinaseGlo FLuc -5% and Rab9 promoter act 29%.
`COc1ccc(OCC(=O)Nc2ccc3c(c2)nc(CCNC(C)=O)n3C)cc1` gave FLuc counter 3%, ELG1 genotoxic -3%, NPC1 promoter act -3% and Rab9 promoter act 4%.
Screening CN(C)c1ccc(/C=N/NC(=O)c2ccc3c(c2)OCO3)cc1 returned FLuc counter 8.5µM*, ELG1 genotoxic inconclusive, NPC1 promoter act inconclusive and Rab9 promoter act inconclusive.
For O=c1cc(-c2ccccc2)oc2ccccc12 the results were FLuc counter inconclusive, ELG1 genotoxic 21µM*, NPC1 promoter act inconclusive, Rab9 promoter act inconclusive and SMN2 splice up inconclusive.
O=C(CCCOc1ccc(Cl)cc1Cl)Nc1ccccn1 was read as FLuc counter 17µM*, ELG1 genotoxic inconclusive, NPC1 promoter act 2%, KinaseGlo FLuc -2%, Rab9 promoter act -3% and SMN2 splice up 9%.
O=C(Nc1ncccc1O)c1ccc2ccccc2c1 was read as FLuc counter 1%, ELG1 genotoxic -7%, NPC1 promoter act -3% and Rab9 promoter act -7%.
Cc1cc(C(=O)CSc2n[nH]c(-c3ccccc3F)n2)c(C)n1Cc1cccs1 was read as FLuc counter 17µM*, ELG1 genotoxic -5%, NPC1 promoter act 0%, KinaseGlo FLuc 21%, Rab9 promoter act -5% and SMN2 splice up -8%.
`CC(C)(C)OC(=O)C[C@H]1C/C=C\C[C@@H](CC(=O)NCCO)C(=O)N[C@H](Cc2ccccc2)COC1=O` gave ELG1 genotoxic 1%.
O=S(=O)(c1ccc(-n2cnnn2)cc1)N1CCN(c2cccc(Cl)c2)CC1 was read as FLuc counter 0% and SMN2 splice up 2%.
`COc1ccc(C(=O)N2CCC[C@@]3(CCN(c4cccc(-c5ccccc5)c4)C3)C2)cc1` gave KinaseGlo FLuc 1% and SMN2 splice up -34%.
For O=C1C2C3c4ccccc4C(c4ccccc43)C2C(=O)N1c1nc(-c2ccccc2)cs1 (stereo not given) the results were FLuc counter 0%, ELG1 genotoxic -6%, NPC1 promoter act -2%, KinaseGlo FLuc 0%, Rab9 promoter act -5% and SMN2 splice up 14%.
Screening Cn1cc(/C=C(\C#N)C(=O)Nc2ccccc2O)c2ccccc21 returned FLuc counter inconclusive, ELG1 genotoxic -11%, NPC1 promoter act 27% and Rab9 promoter act inconclusive.
